± gives the standard deviation of the averaged measurements. In all, about 25,000 sequences were measured (“ln(normalized median fluorescence intensity)”: median about 10, highest 2% from about 12 on). Many of the other results were omitted from the sample, so the highest values are more common in it than they were.
test system: PfAP2-G AP2 domain (GST-tagged); experiment: gcPBM binding intensity (ln(normalized median fluorescence intensity)); higher = stronger DNA binding
Summary of the method: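 Using an Agilent 4 × 180k array, primer-extended double-stranded 36-bp intergenic genomic probes and negative controls were exposed for 1 h to GST-fused P. falciparum DNA-binding domains expressed in E. coli. Binding was carried out in 1× PBS with 1% milk, 0.2 mg/ml BSA, 0.5% salmon testes DNA and 0.03% Triton X-100, and protein was detected with Alexa488 anti-GST antibody and a 488 nm scan. Binding intensity is the highest Masliner-normalised natural-log median intensity across replicate spots of either probe orientation.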

| Sequence | gcPBM binding intensity (ln) |
| --- | --- |
| TAACTACTAGAAAAAACACACAAAAAGTAAATATAT [CACACA_site2740] | 10.045 ± 0.007 |
| CGCATACACGGACACACACACACATATATATATATA [CACACA_site4520] | 11.3 ± 0.7 |
| CAAAAATTACCCTTGTGTACACATATATTATATGTA [XGTACX_site1124] | 11.6 ± 0.91 |
| CATTATGTTGTAAATACACACATACAGATACATACA [CACACA_site4565] | 10.3 ± 0.16 |
| AAATTATATATAAAATGTACATATGTAGGTAATTTT [XGTACX_site5047] | 10.9 ± 0.49 |
| AAAAAAAAATTGTGTACACATAATTATATCATATGT [CACACA_site4500] | 11.7 ± 0.89 |
| AAAAATATAATATAATGTACACAAAAAAAAAAAATC [XGTACX_site1427] | 11.4 ± 0.71 |
| AAGATAAAATTATGTAGTACAAAAAAAAATAAAAAA [XGTACX_site139] | 11.7 ± 0.91 |
| GGCAAATTTATTATACCCACATACATACATACATAC [XGTACX_negctrl_site186] | 10.8 ± 0.62 |
| TTTGAAAAAAATTAATGTACATTTGAAATGACATAT [XGTACX_site3902] | 10.8 ± 0.52 |
| AAATAAATAAGAAACGCATGCATATATAATATATAA [TGCATGCA_site326] | 9.83 ± 0.057 |
| AGATATTAAAACGTTACACACATTTATATATCTTCT [CACACA_site908] | 9.74 ± 0.2 |
| GAATAATATGGACATACACACATATACATACATATA [CACACA_site2114] | 10.9 ± 0.51 |
| AGGTACTTTTTTAAAACACACATATAACATATACAC [CACACA_site6629] | 11.3 ± 1.1 |
| TTCATATGGAATAAAAGTACGTATTAAAACAATTTT [XGTACX_site8742] | 11.1 ± 0.59 |
| TTTTTTTTTTTTGGTAGTACATAAATATTTTATGGA [XGTACX_site6851] | 12 ± 1.7 |
| CATATAATAAATAATACACACATATTGGAAATATAT [CACACA_site3212] | 9.98 ± 0.057 |
| TTTACATTTTAGGAAGTGCATATAATAAATACTATC | 10.1 ± 0.2 |
| TTATTTTTAACGTACGCACACATATAAATATATTTA [CACACA_site1976] | 11.5 ± 0.97 |
| AATATATCTTTTTACGGCAACCATATTTTTCCCATT [CACACA_negctrl_site963] | 10.21 ± 0.064 |
| TTAAAAATTATGGATACACACATATATATATATATT [CACACA_site2383] | 10.2 ± 0.2 |
| ATATATATATATATATGTACTTATATATAATATAGA [XGTACX_site3488] | 11.2 ± 0.79 |
| ATAATATAATAAACGTGTACACAATTAAATTATTAT [XGTACX_site3491] | 11.8 ± 0.76 |
| TAGTATTAAAATATTTGTACTTATATGTATTATATA [XGTACX_site538] | 11 ± 0.69 |

| Sequence | gcPBM binding intensity (ln) |
| --- | --- |
| TTGGTGGATAAATTTACACACAATAATTTTCGTTCA [CACACA_site467] | 10 ± 0.14 |
| AAATAATATATATACACACACACATATATATATACA [CACACA_site554] | 10.03 ± 0.028 |
| ACCATACATACATACACACACACACGCATATTTATA [CACACA_site7386] | 10.4 ± 0.28 |
| TTCCAAAAAATTATTACACACATATGAGCACATATA [CACACA_site4543] | 10.1 ± 0.18 |
| ATTATATAATTTAATCGTACACAAATATTTGTTAGT [XGTACX_site5913] | 11.3 ± 0.8 |
| AAAAAAAAAAAAAGTACACACTTTTGCGTACATGTA [CACACA_site7449] | 12 ± 0.98 |
| TTTGTGTGTACGCGTGTGCACATTTTTTTTTTTTTT | 11.7 ± 0.92 |
| AAAGAATAATTAAATACACACATATTACAGTAAAAA [CACACA_site2450] | 10.03 ± 0.092 |
| AAATGTAATATAAATAGTACATATTAAATAAAATTA [XGTACX_site6917] | 11.1 ± 0.88 |
| ATATATGTATATATGTACATGAATATATAAAGAAAA [CACACA_negctrl_site315] | 11.1 ± 0.67 |
| TATGGAACACACCTTAATATGTGATAAAATATGATA [GTGCAC_negctrl_site718] | 10 ± 0.2 |
| AAATAAAATTTTATGTGTACGCAAAAAGTTGTAAGC [XGTACX_site8911] | 11.9 ± 1.3 |
| ATATGGAATAATACGCGTACACACATATATATATTA [XGTACX_site307] | 11.7 ± 1 |
| AAACCGAATTTACATGAATGTAAATTATGTTGTTTT [CACACA_negctrl_site1834] | 9.53 ± 0.13 |
| TTATATTTTTACAAGAGTACATATATATATATATAT [XGTACX_site5383] | 11.4 ± 1.1 |
| AAGATTAAACATTGCACACAGAAATATATTTTCTAT [CACACA_site2374] | 9.91 ± 0.099 |
| ATAATTTCAATATTTAATATCATATATATATATTTT [GTGCAC_negctrl_site713] | 9.56 ± 0.13 |
| AGGTGCAAAAATAAAACATGCAAAAATAAAAATGAA [TGCATGCA_site502] | 10.07 ± 0.028 |
| ATATAAATGAATATATGTACATATATATATATATAT [XGTACX_site6361] | 11.2 ± 0.52 |
| TAAAATAAAAAAGTAGTACACACTTCACGATATTTT [CACACA_site3896] | 11.6 ± 0.91 |
| CACAAATATACAAATACACACAAATATACACATATA [CACACA_site7176] | 10.2 ± 0.085 |
| ATATTATTTTAAAGTACACACATATATTAAGATATA [CACACA_site5306] | 11.4 ± 1 |
| ATTTATTTTCTGTGTACACATATGTTGGGTATTTTA [CACACA_site5902] | 11.7 ± 0.96 |
| AAATTACTGTAAAAAAGTACAGAAGTTCTTATTTTT [XGTACX_site7416] | 11.5 ± 0.93 |

| Sequence | gcPBM binding intensity (ln) |
| --- | --- |
| GATGATAAAATATGTACACACAGTTTATACATTTTG [CACACA_site4055] | 11.3 ± 0.76 |
| ACAATAAAGAAGTGTACACATATATCAATAAAAAAA [CACACA_site5228] | 11.6 ± 0.95 |
| TTTGCTTCCAAAAGTCGTACAAAAAATATTAAATAT [XGTACX_site4171] | 11.6 ± 0.9 |
| AAGGGGAAAAAAAAAAGTACACAAACATAGGATAAT [XGTACX_site377] | 11.7 ± 1 |
| TATATATATATGTGCACACATAATAAAAAAAAAAAT [CACACA_site3831] | 10.6 ± 0.69 |
| AAAAGAAAAGAGAGGAGTACAAAATATAATTATCTA [XGTACX_site5172] | 11.3 ± 0.76 |
| TTTTCATTTGAAAGTCGTACAAGTTCGAAAAAAGGA [XGTACX_site6840] | 11.6 ± 1.2 |
| GTACAAATGTTGTGTATATATACACACATACATATA [XGTACX_negctrl_site276] | 10.9 ± 0.46 |
| GAAAATAGCTAAAATACACACAATTAAAAATTATTA [CACACA_site3506] | 9.84 ± 0.16 |
| CCTAAAAAAAAGAAATGATATACATATGTATATATA [GTGCAC_negctrl_site100] | 9.685 ± 0.064 |
| GATATAATTATGTGTACACAATTTTTTTTTTTTTTT [CACACA_site4501] | 11.7 ± 0.87 |
| TTTTTCCAATCAGATGCATGTTACTATATTTGGTTC [TGCATGCA_site52] | 9.96 ± 0.014 |
| TATACAATATATTTTGGTACACAAACAAAAAAATAT [XGTACX_site2522] | 11.2 ± 0.82 |
| TATATATATATAATGTGTACACAAATATATATTATA [XGTACX_site8786] | 11.7 ± 1.1 |
| AAAATTTAAATAGGAAGTACGTTCACTAAGAAAATA [XGTACX_site6546] | 11 ± 0.57 |
| AAAAAAAAAAAATGAGCACACATAAATAAAAACAAA [CACACA_site8447] | 10.2 ± 0.12 |
| CTTTAAAACCGGTACTGTACACATAGTATTATTATC [XGTACX_site2602] | 11.6 ± 0.8 |
| TCTTTTTAATTTATATGTACTTATATTAATTATAAG [XGTACX_site7524] | 11.4 ± 0.97 |
| TATATATATATATATGTACACACATATATACCTTTC [CACACA_site8854] | 11.3 ± 0.71 |
| TCGATATATAGACACACACACTTTTAATAATTAAAT [CACACA_site7726] | 10.2 ± 0.24 |
| AAAAAAAAAAAAATGTAATTTTTTAATTATTTATAT [GTGCAC_negctrl_site436] | 9.47 ± 0.11 |
| TTTATATGTATGAAGTGTACACATATATTGTATTTT [XGTACX_site5731] | 11.6 ± 0.82 |
| TTCTGTGTGTATTGGCGTACAATTATTTTGCCTACA [XGTACX_site205] | 11.7 ± 0.83 |
| TATATATTATACACGTGTACACATTATAACAATATA [XGTACX_site7799] | 11.7 ± 0.77 |

| Sequence | gcPBM binding intensity (ln) |
| --- | --- |
| TCTTGTTTATCAACAGCACACACAACAACAACAACA [CACACA_site8046] | 10.1 ± 0.23 |
| TTGTGTCATATATTTTGTAATCAAAATAATTTTATT [TGCATGCA_negctrl_site307] | 10.1 ± 0.37 |
| AATAATAGAAAAAGGTGTACTTATAAACATATACAC [XGTACX_site6921] | 11.5 ± 0.83 |
| ACGTATCAATTTATTGGTACACATAAATATATATAT [XGTACX_site5556] | 11.3 ± 0.92 |
| TTATACATAAATTTTGTACACACAAAAAAAAAAAAG [CACACA_site8374] | 11.2 ± 0.87 |
| TTTATTTATTTTTAACGTACGCACACATATAAATAT [XGTACX_site4042] | 11.4 ± 0.72 |
| TATATATATATATATTGTACATATATTATTATATAT [XGTACX_site7447] | 10.9 ± 0.53 |
| TTGTTCTATATATATGCATGCACGTATGTTAAATTA [TGCATGCA_site659] | 10.3 ± 0.33 |
| TTTTTTTTGCGTACAGTGCAAATTTATTTACTATTC | 11.7 ± 1.1 |
| GTATGTATATTTATCTGTACATATTTATGTATTCTT [XGTACX_site2112] | 11.2 ± 0.64 |
| TCAAAAATAAAGATCACACATATATATATATATATA [CACACA_site4381] | 10.3 ± 0.99 |
| TTTTTTTTTTTTTTTACACACACAAAATATTATATG [CACACA_site2471] | 9.99 ± 0.38 |
| TATAAAATTATGTGTACACAAATATAACTTTTCTTT [CACACA_site5554] | 11.7 ± 0.95 |
| ATATAATAGAAGTGTACACACATATTTATGGGTGTA [CACACA_site5686] | 11.5 ± 0.91 |
| AAAAAAAAAAGAAAGAGTACTTTTTCAATACATATA [XGTACX_site2468] | 11.1 ± 0.7 |
| TATAAATATATATTTTGTACTTAATATAAATTTATA [XGTACX_site7996] | 11 ± 0.62 |
| AATAAATTATTATGTACACACATAATAGTATATATA [CACACA_site1820] | 11.4 ± 0.85 |
| AAAAAAAAAAAAAAAAGTACATATATATATATAATT [XGTACX_site4437] | 11.5 ± 0.86 |
| TTTGACAAATTATTGTGTACACAATATTATTATATA [XGTACX_site8320] | 11.7 ± 1 |
| CATATTTTCTTGTGTACACATTTATTTTATACTATA [CACACA_site6032] | 11.7 ± 0.97 |
| ATGTGATATAAGTACACACACATATGTATATAGAAT [CACACA_site1823] | 11.5 ± 1.1 |

Source: the supplement of paper PMC11417369
